The campaign covered roughly 69,000 compounds. About 8,600 (12%) showed an effect of 50% or more. The list comes from a sample in which strong results are over-represented; it also holds similar structures and randomly drawn compounds.
test system: Plasmodium berghei; assay: Screen against P. berghei liver stage (PbLuc), transformed with Luciferase, at 10uM; type: functional, HepG2; details: tested at 10 uM

SMILES | INHIBITION [%]
Cn1cc(C(=O)N2C[C@H]3CC(Oc4ccccc4)C[C@H]3C2)cn1 (stereo not given in full) | 3.92
Nc1nc2nc(C3CCCN(C(=O)c4cncs4)C3)ccc2s1 (stereo not given) | 18.3
CCO[C@@H]1CCN(C(=O)c2ccnnc2)[C@@H]1Cc1cnn(C)c1 | 69.5
CCOC(C)c1noc(CN2CCNCC2)n1 (stereo not given) | 31.2
Cn1ccc(-c2cc(C(=O)N3CCCCC3)c3ccccn23)n1 | 49.4
COCCCNC(=O)CN(C)C(C)c1nc(C(C)C)no1 (stereo not given) | 59.3
CC(C)Nc1cccc(CC2CCN(C)C2)n1 (stereo not given) | -52.6
O=C(c1cnccn1)N(CCO)Cc1cc(Br)ccc1F | -7.81
CNC(=O)N1CCc2nc(C(=O)NCc3cccc(OC)c3)sc2CC1 | 70.7
CN1CCCC(NC(=O)c2ccc(C(=O)c3cc[nH]c3)cc2)C1 (stereo not given) | 44.2
COc1c(C)cnc(CN2CCCC2c2noc(C3CC3)n2)c1C (stereo not given) | 21.3
CCN(CC)S(=O)(=O)N1CCC(c2c(C(N)=O)sc3ccccc23)C1 (stereo not given) | 27.6
Cn1nc(CN2CCCC2)c2c1CN(C(=O)c1cnccn1)CC2 | 43.4
Cc1noc(C(C)C)c1C(=O)NCCCN1CCCC1 | 66.2
O=C1CCC2(CCN(CC[C@@H](O)c3ccccc3)CC2)CN1CC1CC1 | -51.7
COc1ccccc1N1CCN(C(=O)CCn2ccc(C)n2)CC1 | 16.2
O=C(Cn1nc2c(cc1=O)CCCC2)N[C@@H](C(=O)O)c1ccccc1 | -19
CCc1ccc(CNC(=O)NCc2nnc3n2CCC3)s1 | 25.1
CCc1ccc(C(=O)N2CCCC(n3cncn3)C2)o1 (stereo not given) | 45.1
CN1CCN(Cc2ccc(Cl)cc2)CC1C(=O)O (stereo not given) | 17
Cc1nc(COC[C@@H]2CCC[C@@]23CN(C)CCO3)cs1 | 48.6
CNC(=O)NCC(=O)N1CCCC1Cc1cccc(F)c1 (stereo not given) | 10.6
Cc1cc(C(=O)N2CCOCC2c2nc(C)c[nH]2)nc(O)n1 (stereo not given) | 27.75
CC(C)(C)n1cc(CNC2CCN(C(=O)c3ccoc3)CC2)cn1 | 1.75
Cc1cccc(CN2CCCC3(CCN(C4CCSCC4)C3)C2=O)c1 (stereo not given) | 39.9
CS(=O)(=O)Cc1ccc(C(=O)N2CCCC(n3cncn3)C2)o1 (stereo not given) | 25.8
CCc1noc(C2CCCCN2C(=O)c2ccn(C3CCCC3)n2)n1 (stereo not given) | 6.32
Cc1cc(C)n(CCC(=O)N2CCCC(n3cncn3)C2)n1 (stereo not given) | 64.7
CCCN1CCCCCC1Cc1c(C(=O)NC)sc2ccccc12 (stereo not given) | 17.235
CN(C)CCN1CCO[C@@H]2CCN(C(=O)c3cccn3C)CC[C@H]21 | -16.2
